For assay [1], the target named is Protein kinase C gamma type (Homo sapiens) (UniProt P05129). As to conditions: at 1 µM.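 Note: each value is an averaged percent inhibition of the enzyme.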
The target of assay [2] is T1, Protein kinase C iota type (Homo sapiens) (UniProt P41743).
T1 sequence (whole entry): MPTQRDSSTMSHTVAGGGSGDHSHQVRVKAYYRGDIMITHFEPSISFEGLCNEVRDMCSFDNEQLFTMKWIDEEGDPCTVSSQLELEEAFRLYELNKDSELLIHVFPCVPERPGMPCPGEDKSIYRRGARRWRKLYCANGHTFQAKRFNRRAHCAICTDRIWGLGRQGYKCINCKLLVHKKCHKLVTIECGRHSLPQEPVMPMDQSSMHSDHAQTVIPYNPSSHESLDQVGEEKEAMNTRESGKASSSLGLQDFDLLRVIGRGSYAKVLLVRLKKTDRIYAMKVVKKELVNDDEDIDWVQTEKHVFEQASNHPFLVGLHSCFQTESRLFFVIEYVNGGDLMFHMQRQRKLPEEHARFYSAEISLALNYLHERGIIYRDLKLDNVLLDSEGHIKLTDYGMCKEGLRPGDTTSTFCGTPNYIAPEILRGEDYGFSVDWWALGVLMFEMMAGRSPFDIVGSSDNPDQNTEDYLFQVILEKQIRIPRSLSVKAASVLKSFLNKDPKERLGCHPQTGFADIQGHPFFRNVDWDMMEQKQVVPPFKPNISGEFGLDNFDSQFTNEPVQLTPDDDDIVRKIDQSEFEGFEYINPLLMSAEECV
As to conditions: at 0.1 µM.

Assay [3] concerns the target T1, Protein kinase C iota type (Homo sapiens). To be noted: at 1 µM.
The target in assay [4] is Protein kinase C theta type (Homo sapiens) (UniProt Q04759). As to conditions: at 0.1 µM.
For assay [5] the target is unchanged. As to conditions: at 1 µM.
Assay [6] concerns the target Protein kinase C beta type (Homo sapiens) (UniProt P05771). As to conditions: at 0.1 µM.
The target is the same in assay [7]. As to conditions: at 1 µM.
Assay [8] deals with T2, Serine/threonine-protein kinase D1 (Homo sapiens) (UniProt Q15139).
T2 sequence (whole entry): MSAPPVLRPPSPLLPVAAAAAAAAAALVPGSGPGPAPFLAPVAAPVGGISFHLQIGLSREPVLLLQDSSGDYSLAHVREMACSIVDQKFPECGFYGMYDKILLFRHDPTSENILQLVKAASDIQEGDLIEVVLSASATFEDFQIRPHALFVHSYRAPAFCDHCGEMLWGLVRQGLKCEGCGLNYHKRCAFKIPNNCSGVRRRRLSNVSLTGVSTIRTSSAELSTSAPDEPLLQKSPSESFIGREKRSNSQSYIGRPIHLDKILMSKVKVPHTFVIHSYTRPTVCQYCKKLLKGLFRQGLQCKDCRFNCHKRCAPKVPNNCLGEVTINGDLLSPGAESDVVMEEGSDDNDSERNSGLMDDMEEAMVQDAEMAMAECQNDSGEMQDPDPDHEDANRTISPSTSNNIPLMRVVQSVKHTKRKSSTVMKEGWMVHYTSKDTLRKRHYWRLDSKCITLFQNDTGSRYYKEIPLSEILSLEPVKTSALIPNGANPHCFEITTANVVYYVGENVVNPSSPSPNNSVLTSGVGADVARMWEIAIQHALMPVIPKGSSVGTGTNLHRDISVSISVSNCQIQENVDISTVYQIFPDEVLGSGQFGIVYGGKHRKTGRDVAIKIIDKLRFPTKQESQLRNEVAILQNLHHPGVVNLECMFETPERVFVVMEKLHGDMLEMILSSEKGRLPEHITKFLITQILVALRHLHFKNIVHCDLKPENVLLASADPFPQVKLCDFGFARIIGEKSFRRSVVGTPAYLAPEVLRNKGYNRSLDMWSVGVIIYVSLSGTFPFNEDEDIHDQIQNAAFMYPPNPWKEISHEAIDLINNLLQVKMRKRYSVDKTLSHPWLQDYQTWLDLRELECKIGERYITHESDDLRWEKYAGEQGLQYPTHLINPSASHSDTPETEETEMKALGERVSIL
To be noted: at 0.1 µM.

Assay [9] has as its target T2, Serine/threonine-protein kinase D1 (Homo sapiens). As to conditions: at 1 µM.
For assay [10], the target named is T3, Serine/threonine-protein kinase D2 (Homo sapiens) (UniProt Q9BZL6).
T3 sequence (whole entry): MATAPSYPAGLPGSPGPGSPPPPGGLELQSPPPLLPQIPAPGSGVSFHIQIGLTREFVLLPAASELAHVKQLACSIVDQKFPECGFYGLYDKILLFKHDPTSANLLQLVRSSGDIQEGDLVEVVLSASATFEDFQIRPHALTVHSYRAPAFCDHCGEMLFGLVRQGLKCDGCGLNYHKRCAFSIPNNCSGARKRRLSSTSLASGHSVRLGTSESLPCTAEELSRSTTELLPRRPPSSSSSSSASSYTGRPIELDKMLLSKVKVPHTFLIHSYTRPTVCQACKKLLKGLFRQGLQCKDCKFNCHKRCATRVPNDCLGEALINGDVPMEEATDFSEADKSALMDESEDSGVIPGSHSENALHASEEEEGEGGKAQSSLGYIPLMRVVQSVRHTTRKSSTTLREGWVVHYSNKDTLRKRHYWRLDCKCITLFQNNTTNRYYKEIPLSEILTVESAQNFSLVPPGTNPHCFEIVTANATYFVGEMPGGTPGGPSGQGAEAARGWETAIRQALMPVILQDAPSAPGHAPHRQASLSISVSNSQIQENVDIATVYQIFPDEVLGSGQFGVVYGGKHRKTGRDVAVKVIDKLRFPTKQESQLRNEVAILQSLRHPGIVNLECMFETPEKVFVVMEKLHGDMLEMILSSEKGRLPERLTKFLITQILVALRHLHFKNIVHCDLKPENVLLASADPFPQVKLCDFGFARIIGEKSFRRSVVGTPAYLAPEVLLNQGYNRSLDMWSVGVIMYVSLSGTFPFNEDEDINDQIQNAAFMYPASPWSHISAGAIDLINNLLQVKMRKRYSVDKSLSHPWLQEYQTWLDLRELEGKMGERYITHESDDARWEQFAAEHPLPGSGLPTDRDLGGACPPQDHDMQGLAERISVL
To be noted: at 0.1 µM.

Assay [11] concerns the target T3, Serine/threonine-protein kinase D2 (Homo sapiens). As to conditions: at 1 µM.
In assay [12] the target is T4, Serine/threonine-protein kinase D3 (Homo sapiens) (UniProt O94806).
T4 sequence (whole entry): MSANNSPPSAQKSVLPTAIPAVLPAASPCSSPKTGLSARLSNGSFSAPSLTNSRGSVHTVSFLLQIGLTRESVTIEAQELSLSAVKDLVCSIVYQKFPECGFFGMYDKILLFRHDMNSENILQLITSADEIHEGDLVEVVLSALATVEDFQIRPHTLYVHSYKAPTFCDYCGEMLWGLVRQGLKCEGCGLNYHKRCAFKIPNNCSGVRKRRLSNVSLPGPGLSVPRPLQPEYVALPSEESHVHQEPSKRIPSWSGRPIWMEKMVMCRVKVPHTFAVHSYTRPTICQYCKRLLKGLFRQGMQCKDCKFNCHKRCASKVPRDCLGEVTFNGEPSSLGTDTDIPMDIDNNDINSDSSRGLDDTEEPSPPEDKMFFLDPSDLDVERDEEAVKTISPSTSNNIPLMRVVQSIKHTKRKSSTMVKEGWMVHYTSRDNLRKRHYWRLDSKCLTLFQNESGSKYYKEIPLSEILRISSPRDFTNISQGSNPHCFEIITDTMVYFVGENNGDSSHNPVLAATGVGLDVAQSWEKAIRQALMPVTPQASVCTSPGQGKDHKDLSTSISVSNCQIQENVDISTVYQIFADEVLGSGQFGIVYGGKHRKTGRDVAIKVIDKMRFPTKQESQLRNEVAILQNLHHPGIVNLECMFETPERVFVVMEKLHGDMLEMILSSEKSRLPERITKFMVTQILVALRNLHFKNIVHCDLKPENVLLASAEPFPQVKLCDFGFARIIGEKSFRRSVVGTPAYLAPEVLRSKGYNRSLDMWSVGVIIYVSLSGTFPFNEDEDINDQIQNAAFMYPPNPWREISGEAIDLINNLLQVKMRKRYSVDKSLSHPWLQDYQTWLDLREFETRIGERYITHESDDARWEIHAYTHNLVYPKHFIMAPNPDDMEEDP
To be noted: at 0.1 µM.

The target of assay [13] is T4, Serine/threonine-protein kinase D3 (Homo sapiens). As to conditions: at 1 µM.
In assay [14] the target is T5, cGMP-dependent protein kinase 1 (Homo sapiens) (UniProt Q13976).
T5 sequence (whole entry): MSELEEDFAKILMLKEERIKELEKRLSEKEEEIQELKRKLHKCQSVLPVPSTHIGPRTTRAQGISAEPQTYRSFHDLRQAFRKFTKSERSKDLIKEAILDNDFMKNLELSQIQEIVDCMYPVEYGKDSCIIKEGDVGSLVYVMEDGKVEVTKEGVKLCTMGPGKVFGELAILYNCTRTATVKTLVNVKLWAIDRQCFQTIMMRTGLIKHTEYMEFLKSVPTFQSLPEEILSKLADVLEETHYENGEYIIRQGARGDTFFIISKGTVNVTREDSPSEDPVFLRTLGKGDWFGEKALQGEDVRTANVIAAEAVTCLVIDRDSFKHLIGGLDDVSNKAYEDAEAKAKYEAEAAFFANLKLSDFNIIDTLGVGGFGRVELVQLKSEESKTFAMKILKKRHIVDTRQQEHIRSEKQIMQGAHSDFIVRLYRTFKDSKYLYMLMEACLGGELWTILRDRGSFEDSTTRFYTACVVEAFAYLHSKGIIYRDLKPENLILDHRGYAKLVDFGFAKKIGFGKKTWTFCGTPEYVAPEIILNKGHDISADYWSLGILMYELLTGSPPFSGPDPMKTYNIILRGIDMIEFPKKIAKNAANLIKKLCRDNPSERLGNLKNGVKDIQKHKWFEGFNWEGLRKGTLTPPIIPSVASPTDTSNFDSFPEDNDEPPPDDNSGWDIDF
As to conditions: at 0.1 µM.

Assay [15] addresses T5, cGMP-dependent protein kinase 1 (Homo sapiens). As to conditions: at 1 µM.
In assay [16] the target is T6, cGMP-dependent protein kinase 2 (Homo sapiens) (UniProt Q13237).
T6 sequence (whole entry): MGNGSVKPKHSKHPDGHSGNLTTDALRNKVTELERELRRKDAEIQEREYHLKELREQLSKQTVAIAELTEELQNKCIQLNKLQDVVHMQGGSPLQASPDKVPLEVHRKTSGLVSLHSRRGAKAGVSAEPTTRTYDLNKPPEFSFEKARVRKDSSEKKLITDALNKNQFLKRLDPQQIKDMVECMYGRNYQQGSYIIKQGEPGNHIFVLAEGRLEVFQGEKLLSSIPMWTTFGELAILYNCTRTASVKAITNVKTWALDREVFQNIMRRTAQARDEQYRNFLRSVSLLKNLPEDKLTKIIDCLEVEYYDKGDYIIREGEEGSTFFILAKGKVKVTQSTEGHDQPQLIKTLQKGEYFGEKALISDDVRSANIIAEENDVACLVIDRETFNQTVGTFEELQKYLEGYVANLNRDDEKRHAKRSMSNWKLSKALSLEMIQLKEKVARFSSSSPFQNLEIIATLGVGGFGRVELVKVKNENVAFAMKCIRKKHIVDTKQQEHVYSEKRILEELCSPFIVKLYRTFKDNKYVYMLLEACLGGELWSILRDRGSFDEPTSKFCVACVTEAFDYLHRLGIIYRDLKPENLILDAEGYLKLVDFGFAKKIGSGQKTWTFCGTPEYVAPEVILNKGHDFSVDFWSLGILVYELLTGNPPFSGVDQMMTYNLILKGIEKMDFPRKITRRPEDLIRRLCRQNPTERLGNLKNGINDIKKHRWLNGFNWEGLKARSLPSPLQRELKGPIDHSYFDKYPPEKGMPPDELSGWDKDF
As to conditions: at 0.1 µM.

Assay [17] deals with T6, cGMP-dependent protein kinase 2 (Homo sapiens). To be noted: at 1 µM.
Assay [18] deals with T7, cAMP-dependent protein kinase catalytic subunit PRKX (Homo sapiens) (UniProt P51817).
T7 sequence (whole entry): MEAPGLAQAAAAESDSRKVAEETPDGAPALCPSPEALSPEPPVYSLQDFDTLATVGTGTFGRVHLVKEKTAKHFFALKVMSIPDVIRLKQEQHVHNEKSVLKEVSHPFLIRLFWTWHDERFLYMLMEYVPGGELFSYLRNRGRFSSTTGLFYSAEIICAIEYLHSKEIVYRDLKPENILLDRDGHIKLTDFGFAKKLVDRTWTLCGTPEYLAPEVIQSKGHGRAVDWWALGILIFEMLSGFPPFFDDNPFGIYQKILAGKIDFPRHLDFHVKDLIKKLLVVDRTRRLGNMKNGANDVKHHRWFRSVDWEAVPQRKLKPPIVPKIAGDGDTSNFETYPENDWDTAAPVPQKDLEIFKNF
As to conditions: at 0.1 µM.

Assay [19] addresses T7, cAMP-dependent protein kinase catalytic subunit PRKX (Homo sapiens). As to conditions: at 1 µM.
For assay [20], the target named is Rho-associated protein kinase 1 (Homo sapiens) (UniProt Q13464). As to conditions: at 0.1 µM.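 Note: values are mean percent inhibition of ROCK1.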
Sequence of Rho-associated protein kinase 1 (Homo sapiens) (Q13464 2-1354 limits assumed): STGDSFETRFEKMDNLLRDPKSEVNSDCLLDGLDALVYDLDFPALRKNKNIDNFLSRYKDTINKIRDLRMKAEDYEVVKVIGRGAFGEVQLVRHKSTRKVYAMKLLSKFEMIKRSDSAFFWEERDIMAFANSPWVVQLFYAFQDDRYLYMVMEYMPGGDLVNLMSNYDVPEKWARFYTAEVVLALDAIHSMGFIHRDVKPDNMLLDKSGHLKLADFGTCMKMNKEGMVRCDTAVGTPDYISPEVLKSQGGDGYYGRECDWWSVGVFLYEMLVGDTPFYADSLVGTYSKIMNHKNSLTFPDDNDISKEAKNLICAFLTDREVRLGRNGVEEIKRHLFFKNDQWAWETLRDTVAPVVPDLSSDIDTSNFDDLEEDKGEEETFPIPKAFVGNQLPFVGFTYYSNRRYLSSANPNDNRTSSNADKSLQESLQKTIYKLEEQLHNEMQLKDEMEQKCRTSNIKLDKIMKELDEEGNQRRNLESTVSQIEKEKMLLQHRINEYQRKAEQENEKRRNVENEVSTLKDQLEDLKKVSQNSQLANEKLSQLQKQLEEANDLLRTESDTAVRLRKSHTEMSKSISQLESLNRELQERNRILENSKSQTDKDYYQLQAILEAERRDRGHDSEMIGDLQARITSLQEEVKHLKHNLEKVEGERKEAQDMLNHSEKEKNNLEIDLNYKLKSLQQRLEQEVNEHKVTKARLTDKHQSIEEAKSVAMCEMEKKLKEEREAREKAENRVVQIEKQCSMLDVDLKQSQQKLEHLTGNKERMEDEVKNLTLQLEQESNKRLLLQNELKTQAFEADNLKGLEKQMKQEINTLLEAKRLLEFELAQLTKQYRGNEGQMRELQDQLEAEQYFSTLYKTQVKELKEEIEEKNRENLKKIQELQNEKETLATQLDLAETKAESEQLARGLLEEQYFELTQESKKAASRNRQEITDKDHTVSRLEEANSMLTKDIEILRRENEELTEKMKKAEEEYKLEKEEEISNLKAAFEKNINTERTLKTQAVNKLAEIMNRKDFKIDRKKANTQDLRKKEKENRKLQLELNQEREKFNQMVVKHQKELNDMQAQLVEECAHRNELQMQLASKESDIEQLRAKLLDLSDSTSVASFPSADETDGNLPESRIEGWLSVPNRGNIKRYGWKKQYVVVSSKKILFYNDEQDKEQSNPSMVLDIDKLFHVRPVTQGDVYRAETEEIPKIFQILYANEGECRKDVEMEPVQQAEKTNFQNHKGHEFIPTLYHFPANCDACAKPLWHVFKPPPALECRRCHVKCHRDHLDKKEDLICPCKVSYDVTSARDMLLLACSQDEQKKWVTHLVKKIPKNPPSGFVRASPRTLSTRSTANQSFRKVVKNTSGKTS

Sequence of Protein kinase C theta type (Homo sapiens) (Q04759 whole entry, looked up): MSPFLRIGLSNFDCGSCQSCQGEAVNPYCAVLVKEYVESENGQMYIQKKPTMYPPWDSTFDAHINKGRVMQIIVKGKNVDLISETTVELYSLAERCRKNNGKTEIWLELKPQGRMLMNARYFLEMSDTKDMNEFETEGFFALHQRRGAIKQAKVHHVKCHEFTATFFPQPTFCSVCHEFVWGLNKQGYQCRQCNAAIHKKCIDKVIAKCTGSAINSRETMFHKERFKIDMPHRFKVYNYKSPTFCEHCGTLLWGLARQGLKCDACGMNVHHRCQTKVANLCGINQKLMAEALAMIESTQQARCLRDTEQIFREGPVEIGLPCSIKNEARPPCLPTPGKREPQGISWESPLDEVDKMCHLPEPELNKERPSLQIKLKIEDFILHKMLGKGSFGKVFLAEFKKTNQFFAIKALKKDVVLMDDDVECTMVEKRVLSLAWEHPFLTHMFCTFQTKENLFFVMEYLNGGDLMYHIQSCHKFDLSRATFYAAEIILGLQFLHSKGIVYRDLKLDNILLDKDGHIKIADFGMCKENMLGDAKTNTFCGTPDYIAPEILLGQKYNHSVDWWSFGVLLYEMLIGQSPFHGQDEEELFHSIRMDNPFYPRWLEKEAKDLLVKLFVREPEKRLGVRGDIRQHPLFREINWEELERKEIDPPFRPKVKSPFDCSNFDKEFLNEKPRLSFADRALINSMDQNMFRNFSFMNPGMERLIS
Sequence of Protein kinase C beta type (Homo sapiens) (P05771 2-671 limits assumed): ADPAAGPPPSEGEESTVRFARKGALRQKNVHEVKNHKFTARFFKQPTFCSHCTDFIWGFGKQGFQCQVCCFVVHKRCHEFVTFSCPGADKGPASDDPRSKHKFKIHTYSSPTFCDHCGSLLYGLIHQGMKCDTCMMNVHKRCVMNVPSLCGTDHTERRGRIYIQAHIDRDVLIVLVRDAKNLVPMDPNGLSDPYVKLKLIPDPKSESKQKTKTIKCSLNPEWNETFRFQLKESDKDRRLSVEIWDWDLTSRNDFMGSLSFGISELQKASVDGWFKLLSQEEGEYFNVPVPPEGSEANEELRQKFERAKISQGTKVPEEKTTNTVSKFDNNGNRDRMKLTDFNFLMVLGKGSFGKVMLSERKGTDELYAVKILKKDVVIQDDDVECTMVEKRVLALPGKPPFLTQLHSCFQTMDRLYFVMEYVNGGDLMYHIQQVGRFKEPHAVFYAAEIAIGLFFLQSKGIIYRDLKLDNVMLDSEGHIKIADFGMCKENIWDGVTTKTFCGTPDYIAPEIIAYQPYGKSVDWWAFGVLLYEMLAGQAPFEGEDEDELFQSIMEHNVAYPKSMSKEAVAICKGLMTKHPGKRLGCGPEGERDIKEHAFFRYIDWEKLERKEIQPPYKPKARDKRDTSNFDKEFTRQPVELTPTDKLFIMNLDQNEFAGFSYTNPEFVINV

Turning to `Fc1ccc(-c2ncn(C3CCNCC3)c2-c2ccnc(Oc3ccc(Oc4ccccc4)cc3)n2)cc1`, the inhibition in [1] turned out to be 4.82%; in assay [2], 1.22%; in [3], 2.19%; in assay [4], 1.9%; in assay [5], 3.54%; in assay [6], 2.63%. Also, the inhibition in assay [7] is 12.4%; in assay [8] it was 5.08%; in assay [9], 8.65%; in assay [10], 4.63%; in assay [11] it was 5.64%; in [12], 5.21%. Further, the inhibition in assay [13] was determined as 7.01%; in assay [14], 4.81%; in [15], 7.25%; in [16], 3.21%; in assay [17], 4.62%; in assay [18], 2.43%. Also, the inhibition amounted to 3.21% in [19] and 2.39% in assay [20].
For the compound `O=C(Nc1n[nH]c2nc(-c3ccc(O)cc3)c(Br)cc12)C1CC1`, the inhibition in assay [1] was 48.1%; in assay [2], 5.33%; in assay [3], 19.2%; in assay [4], 7.68%; in assay [5], 33.2%; in assay [6], 19%. The inhibition is 57.6% in assay [7]; 4.47% in [8]; 7.7% in assay [9]; 6.19% in assay [10]; 5.92% in assay [11]; 5.64% in assay [12]. Further, the inhibition in assay [13] stood at 6.49%; in assay [14] it was 3.5%; in assay [15], 6.22%; in assay [16], 5.14%; in assay [17], 27.8%; in assay [18] it was 3.04%. Besides, the figures for the inhibition in assay [19] and in assay [20] were 4.28% and 0.72%, respectively.

The term inhibition denotes how much of the control response was suppressed. Low values mean little suppression, high ones strong suppression.

These data come from ChEMBL document CHEMBL1961873, “Compounds: GSK PKIS; Assays: Nanosyn kinase panel” (2012).
